# Reference: the supplement of paper PMC8728848
# The full list was thinned out, with the strongest signals kept by preference.
# Assays:
# Assay in all cases: glycan array binding signal (z-score within array); higher = stronger binding
# Conditions in all cases: glycan notation: IUPAC condensed, linker removed
# [1] = target: Fuc(a1-2)Gal(b1-3)GlcNAc(b1-2)Man(a1-3)[Fuc(a1-2)Gal(b1-3)GlcNAc(b1-2)Man(a1-6)]Man(b1-4)GlcNAc(b1-4)GlcNAc
# In short: (§1)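 From the Consortium for Functional Glycomics database, 3228 arrays were curated, keeping only those whose protein sequence was available. Binding is given as a within-array Z-score averaged across arrays sharing a protein sequence and across linkers. Negative Z-scores can be read as non-binding.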
# [2] = target: Fuc(a1-2)Gal(b1-4)GlcNAc6S
# In short: as §1
# [3] = target: Fuc(a1-2)Gal(b1-4)[Fuc(a1-3)]GlcNAc(b1-2)[Fuc(a1-2)Gal(b1-4)[Fuc(a1-3)]GlcNAc(b1-4)]Man(a1-3)[Fuc(a1-2)Gal(b1-4)[Fuc(a1-3)]GlcNAc(b1-2)Man(a1-6)]Man(b1-4)GlcNAc(b1-4)GlcNAc
# In short: as §1
# [4] = target: Fuc(a1-2)Gal(b1-4)[Fuc(a1-3)]GlcNAc(b1-3)Gal(b1-4)[Fuc(a1-3)]GlcNAc(b1-3)Gal(b1-4)[Fuc(a1-3)]GlcNAc
# In short: as §1
# [5] = target: Fuc(a1-2)Gal6S(b1-3)GlcNAc
# In short: as §1
# [6] = target: Fuc(a1-2)[Gal(a1-3)]Gal(b1-4)GlcNAc(b1-3)[Fuc(a1-2)[Gal(a1-3)]Gal(b1-4)GlcNAc(b1-6)]GalNAc
# In short: as §1
# [7] = target: Fuc(a1-2)[GalNAc(a1-3)]Gal(b1-4)Glc
# In short: as §1
# [8] = target: Fuc(a1-2)[GalNAc(a1-3)]Gal(b1-4)GlcNAc(b1-2)Man(a1-3)[Fuc(a1-2)[GalNAc(a1-3)]Gal(b1-4)GlcNAc(b1-2)Man(a1-6)]Man(b1-4)GlcNAc(b1-4)[Fuc(a1-6)]GlcNAc
# In short: as §1
# [9] = target: Fuc(a1-3)[Gal(b1-4)]GlcNAc(b1-2)Man(a1-3)[Fuc(a1-3)[Gal(b1-4)]GlcNAc(b1-2)Man(a1-6)]Man(b1-4)GlcNAc(b1-4)GlcNAc
# In short: as §1
# [10] = target: Fuc(a1-3)[Gal(b1-4)]GlcNAc(b1-3)Gal(b1-4)[Fuc(a1-3)]GlcNAc(b1-3)Gal(b1-4)[Fuc(a1-3)]GlcNAc
# In short: as §1
# [11] = target: Fuc(a1-3)[Gal(b1-4)]GlcNAc(b1-3)GalNAc
# In short: as §1
# [12] = target: Gal(a1-3)Gal
# In short: as §1
# [13] = target: Gal(b1-3)GalNAc(a1-3)[Fuc(a1-2)]Gal(b1-4)Glc
# In short: as §1
# [14] = target: Gal(b1-3)GlcNAc
# In short: as §1
# [15] = target: Gal(b1-3)GlcNAc(a1-3)Gal(b1-4)GlcNAc
# In short: as §1
# [16] = target: Gal(b1-3)GlcNAc(b1-3)Gal(b1-4)GlcNAc(b1-2)[Gal(b1-3)GlcNAc(b1-3)Gal(b1-4)GlcNAc(b1-6)]Man(a1-6)[Gal(b1-3)GlcNAc(b1-3)Gal(b1-4)GlcNAc(b1-2)Man(a1-3)]Man(b1-4)GlcNAc(b1-4)[Fuc(a1-6)]GlcNAc
# In short: as §1
# [17] = target: Gal(b1-4)GlcNAc(b1-3)Gal(b1-4)GlcNAc(b1-3)Gal(b1-4)GlcNAc(b1-2)Man(a1-3)[Gal(b1-4)GlcNAc(b1-3)Gal(b1-4)GlcNAc(b1-3)Gal(b1-4)GlcNAc(b1-2)Man(a1-6)]Man(b1-4)GlcNAc(b1-4)[Fuc(a1-6)]GlcNAc
# In short: as §1
# [18] = target: Gal(b1-4)GlcNAc(b1-3)Gal(b1-4)GlcNAc(b1-3)Gal(b1-4)GlcNAc(b1-3)Gal(b1-4)GlcNAc(b1-3)Gal(b1-4)GlcNAc(b1-2)[Gal(b1-4)GlcNAc(b1-3)Gal(b1-4)GlcNAc(b1-3)Gal(b1-4)GlcNAc(b1-3)Gal(b1-4)GlcNAc(b1-3)Gal(b1-4)GlcNAc(b1-6)]Man(a1-6)[Gal(b1-4)GlcNAc(b1-3)Gal(b1-4)GlcNAc(b1-3)Gal(b1-4)GlcNAc(b1-3)Gal(b1-4)GlcNAc(b1-3)Gal(b1-4)GlcNAc(b1-2)Man(a1-3)]Man(b1-4)GlcNAc(b1-4)[Fuc(a1-6)]GlcNAc
# In short: as §1
# [19] = target: Gal(b1-4)GlcNAc(b1-3)Gal(b1-4)GlcNAc(b1-3)Gal(b1-4)GlcNAc(b1-3)Gal(b1-4)GlcNAc(b1-3)Gal(b1-4)GlcNAc(b1-3)Gal(b1-4)GlcNAc(b1-2)Man(a1-3)[Gal(b1-4)GlcNAc(b1-3)Gal(b1-4)GlcNAc(b1-3)Gal(b1-4)GlcNAc(b1-3)Gal(b1-4)GlcNAc(b1-3)Gal(b1-4)GlcNAc(b1-3)Gal(b1-4)GlcNAc(b1-2)Man(a1-6)]Man(b1-4)GlcNAc(b1-4)GlcNAc
# In short: as §1
# [20] = target: Gal(b1-4)GlcNAc(b1-3)Gal(b1-4)[Fuc(a1-3)]GlcNAc(b1-3)Gal(b1-4)[Fuc(a1-3)]GlcNAc
# In short: as §1
# [21] = target: Gal(b1-6)Gal
# In short: as §1
# [22] = target: Gal3S(b1-4)GlcNAc
# In short: as §1
# [23] = target: Gal3S6S(b1-4)GlcNAc
# In short: as §1
# [24] = target: Gal6S(b1-4)Glc
# In short: as §1
# [25] = target: GalNAc(b1-3)GalNAc
# In short: as §1
# [26] = target: GalNAc(b1-3)GlcNAc
# In short: as §1
# [27] = target: GalNAc(b1-4)Gal(b1-4)Glc
# In short: as §1
# [28] = target: GalNAc(b1-4)GlcNAc
# In short: as §1
# [29] = target: GalNAc(b1-4)GlcNAc6S
# In short: as §1
# [30] = target: GlcA3S(b1-3)Gal(b1-4)GlcNAc(b1-2)Man
# In short: as §1
binder,measurement,setting,value
"CBP21 (Serratia marcescens), O83009 (protein) MNKTSRTLLSLGLLSAAMFGVSQQANAHGYVESPASRAYQCKLQLNTQCGSVQYEPQSVEGLKGFPQAGPADGHIASADKSTFFELDQQTPTRWNKLNLKTGPNSFTWKLTARHSTTSWRYFITKPNWDASQPLTRASFDLTPFCQFNDGGAIPAAQVTHQCNIPADRSGSHVILAVWDIADTANAFYQAIDVNLSK",glycan array binding signal (z-score),[1],4.3
same,glycan array binding signal (z-score),[2],-1.02
same,glycan array binding signal (z-score),[3],3.02
same,glycan array binding signal (z-score),[4],2.95
same,glycan array binding signal (z-score),[5],-0.19
same,glycan array binding signal (z-score),[6],2.99
same,glycan array binding signal (z-score),[7],-0.513
same,glycan array binding signal (z-score),[8],-0.038
same,glycan array binding signal (z-score),[9],-0.009
same,glycan array binding signal (z-score),[10],-1.15
same,glycan array binding signal (z-score),[11],0.402
same,glycan array binding signal (z-score),[12],-0.172
same,glycan array binding signal (z-score),[13],-0.45
same,glycan array binding signal (z-score),[14],-0.226
same,glycan array binding signal (z-score),[15],0.425
same,glycan array binding signal (z-score),[16],3.27
same,glycan array binding signal (z-score),[17],2.68
same,glycan array binding signal (z-score),[18],2.67
same,glycan array binding signal (z-score),[19],1.21
same,glycan array binding signal (z-score),[20],-0.565
same,glycan array binding signal (z-score),[21],-0.589
same,glycan array binding signal (z-score),[22],1.21
same,glycan array binding signal (z-score),[23],0.23
same,glycan array binding signal (z-score),[24],-0.3
same,glycan array binding signal (z-score),[25],-0.453
same,glycan array binding signal (z-score),[26],-0.162
same,glycan array binding signal (z-score),[27],1.03
same,glycan array binding signal (z-score),[28],0.482
same,glycan array binding signal (z-score),[29],0.16
same,glycan array binding signal (z-score),[30],-1.64
